GLP1R ag = agonists of human GLP-1 receptor. P43220. HEK293 GLP-1R CRE-luciferase, luminescence, 4-6 h; cells express a hypersensitive GLP-1R form. Potency, µM (series often up to 45.6 µM), most hits filed as activators. 380,000 compounds, 0.007% hits
PTHR1 agonist = PTHR1 (human) receptor agonism; Potency, µM (top dose mostly 115 µM), actives largely listed as activators; AID 743266; HEK293 GP2 PTHR1 cells, GloSensor cAMP luminescence, 1 h; 410,000 compounds, 0.075% hits; Q03431; also: nearly all actives have a fitted effect of over 55% in size
Target sequence (Q03431 whole entry, looked up): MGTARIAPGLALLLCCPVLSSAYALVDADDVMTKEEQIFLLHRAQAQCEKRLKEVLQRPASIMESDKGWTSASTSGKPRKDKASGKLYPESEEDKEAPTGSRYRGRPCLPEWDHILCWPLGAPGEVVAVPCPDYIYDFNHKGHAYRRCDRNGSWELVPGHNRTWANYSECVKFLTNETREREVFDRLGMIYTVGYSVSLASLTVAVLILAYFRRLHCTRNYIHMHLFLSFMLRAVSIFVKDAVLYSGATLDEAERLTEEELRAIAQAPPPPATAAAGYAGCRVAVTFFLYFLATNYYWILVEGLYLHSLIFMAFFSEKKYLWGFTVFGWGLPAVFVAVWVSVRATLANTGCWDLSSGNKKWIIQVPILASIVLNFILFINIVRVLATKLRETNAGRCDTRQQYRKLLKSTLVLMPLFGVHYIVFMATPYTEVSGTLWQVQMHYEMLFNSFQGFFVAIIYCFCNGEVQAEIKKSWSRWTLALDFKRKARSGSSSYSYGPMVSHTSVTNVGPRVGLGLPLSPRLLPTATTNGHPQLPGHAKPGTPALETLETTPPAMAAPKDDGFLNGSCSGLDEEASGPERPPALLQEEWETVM
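HEK-293-derived GP2 cells expressing PTHR1 and a GloSensor cAMP reporter, 3,000/well, plated overnight, given luciferin plus IBMX (each 0.5 mM as added) for 1 h at 37 °C, then compound for 1 h at 37 °C. Luminescence was read after 15 min at room temperature.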
HEK293 tox = cytotoxic in the GLP-1 receptor inverse agonist counter-screen | HEK293 cAMP-luciferase reporter cells, luminescence, 24 h | Potency, µM (titrated, usually from 38.3 µM), actives largely listed as inhibitors | 410,000 compounds, 0.13% hits;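 also: loss of luciferase light is scored as toxicity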
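To flag toxic compounds, the library was rerun on cells for 24 hr at 37 deg C and 5% CO2. Viability-linked luminescence was captured 12 min after adding luciferase detection reagent.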
GLP1R inv ag = inverse agonists of human GLP-1 receptor; P43220; HEK293 GLP-1R CRE-luciferase, luminescence, 24 h; GLP-1R form is constitutively active; Potency, µM (doses to about 38.3 µM), usual class: inhibitors; 410,000 compounds, 1.6% hits; also: nearly all actives have a fitted effect of over 55% in size
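HEK293 cells stably co-expressing constitutively active GLP-1R and a cAMP-responsive luciferase reporter were seeded in DMEM with 10% Nu serum, given compounds after 12 h, and incubated 24 h at 37 deg C. Luminescence was then read.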
Each line names hits and unclear results; the compound was inactive in the other large screens. Sampled rows, rich in hits. Any-hit rate of the full collection: about 1.7%. Calls follow the shape of the dose curve; as a rule, active = well fitted curve in the direction sought with a large enough effect; inconclusive = small, poorly fitted or top-dose-only effect, or another doubt; inactive = no such curve, though single readings can be large; an effect the other way counts as inactive or inconclusive.

Cc1nn2c(=O)cc(COC(=O)c3ccccc3NC(=O)c3ccccc3C)nc2s1	none (no result: GLP1R ag)
CC(C)(C)NC(=O)CSc1ncnc2c1nnn2Cc1ccccc1Cl	GLP1R inv ag 4µM
Cc1nn(Cc2ccc(Cl)c(Cl)c2)c(C)c1NC(=O)c1cc(CC(C)C)on1	GLP1R inv ag 3.16µM
Cc1ccc(CSc2nc3ccccc3cc2C=O)cc1	HEK293 tox inconclusive, GLP1R inv ag 4µM
CCCCCn1c(=O)[nH]c2cc(C(=O)NCCN3C(C)CCCC3C)ccc2c1=O (stereo not given)	GLP1R inv ag 1.78µM
O=[N+]([O-])c1cc(C(F)(F)F)ccc1NCCc1c[nH]c2ccccc12	HEK293 tox 10µM, GLP1R inv ag inconclusive
Cc1nnsc1C(=O)Oc1ccc(C#N)cc1	none (no result: GLP1R ag)
CC(=O)c1nc2ccccc2n1CCc1ccccc1	GLP1R inv ag inconclusive
Cc1cccc(C)c1OCc1cc(C(=O)N(Cc2c(C)nn(C)c2C)C2CC2)no1	GLP1R inv ag 7.9µM
Cc1ccc(S(=O)(=O)N(C)C)cc1NC(=O)Nc1ccccc1F	none
COc1ccc(CNCCC(c2ccc(OC)cc2)c2ccccc2OC)cc1 (stereo not given)	HEK293 tox inconclusive, GLP1R inv ag 10µM
Cc1nnc(SCc2nc(-c3ccc(Cl)cc3)no2)n1-c1ccc(F)cc1	GLP1R inv ag inconclusive (no result: GLP1R ag)
Cc1cc(C(F)F)n2nc(C(=O)Nc3cccc(Cl)c3C)nc2n1	none
CCOC(=O)c1c(SCC(=O)Nc2nc3ccc(C)cc3s2)nc(=O)[nH]c1C	none (no result: GLP1R ag)
COc1ccccc1OCC(=O)NC1CCCc2ccccc21 (stereo not given)	GLP1R inv ag 11µM
COc1ccc(/C=N/Nc2ncnc3sc(C)c(C)c23)cc1	HEK293 tox inconclusive, GLP1R inv ag 8.9µM
CC(=O)c1cn(CC(=O)NCc2ccc3c(c2)OCO3)c2ccccc12	none
CC(C)c1ccccc1OCC(=O)NC1CCCc2ccccc21 (stereo not given)	GLP1R inv ag inconclusive
Cc1ccc(NC(=O)Cn2ncn3c(cc4ccccc43)c2=O)cc1C	none (no result: GLP1R ag)
FC(F)(F)c1cccc(N2CCN(C(=S)NC3CCCCC3)CC2)c1	GLP1R inv ag inconclusive
CCOC(=O)CSc1nnc([C@H](Cc2ccccc2)NC(=O)OC(C)(C)C)o1	none
Cc1ccc(Nc2c(-c3ccc(C)cc3)nc3c(C)cccn23)cc1	GLP1R inv ag 10µM (no result: GLP1R ag)
COc1ccc(-n2c(C)cc(C(=O)CN3C(=O)NC4(CCCc5sccc54)C3=O)c2C)cc1 (stereo not given)	GLP1R inv ag 12.6µM
Cc1cccc(NCC(=O)N/N=C\c2c[nH]c3ccccc23)c1	HEK293 tox inconclusive, GLP1R inv ag 10µM
Cc1cc(Br)ccc1NC(=O)CN1C(=O)C2C3CC(c4ccccc4)C(C3)C2C1=O (stereo not given)	GLP1R inv ag 10µM
O=C(NCC1CCCO1)C(c1cccs1)N(Cc1ccccc1Cl)C(=O)c1ccc(-c2ccccc2)[nH]1 (stereo not given)	GLP1R inv ag 2.51µM
CCOc1ccccc1C(=O)N1CC(=O)Nc2ccc(Cl)cc2C1c1ccccc1 (stereo not given)	GLP1R inv ag inconclusive (no result: GLP1R ag)
c1cncc(-c2nc(NCCCN3CCOCC3)c3c4c(sc3n2)CCC4)c1	GLP1R inv ag 11µM
O=C(CSc1nnnn1C1CCCCC1)Nc1cccc(NC(=O)c2ccco2)c1	GLP1R inv ag 7.1µM
CCCCn1cc(S(=O)(=O)c2ccc(CC)cc2)c(=O)c2cc(F)c(N3CCCC(C)C3)cc21 (stereo not given)	none (no result: GLP1R ag)
O=c1c2sc(-c3ccccc3)cc2nc2n1CCC2	GLP1R inv ag 5µM
CCC1CCCCN1C(=O)Cn1c(=O)cc(C(F)(F)F)c2c(C)nn(C)c21 (stereo not given)	GLP1R inv ag 10µM (no result: GLP1R ag)
CC(C)NC(=O)c1sc2ncccc2c1-n1cccc1	none (no result: GLP1R ag)
CCOC(=O)c1ccc(NC(=O)C2(c3ccc(OC)cc3)CCOCC2)cc1	GLP1R inv ag inconclusive
O=[N+]([O-])c1ccc(-n2nnnc2-c2ccccc2)c([N+](=O)[O-])c1	HEK293 tox 10µM, GLP1R inv ag inconclusive
O=C(CN1CCN(Cc2ccccc2)CC1)Nc1ccccc1-c1ccccc1	GLP1R inv ag 2µM
O=C(NC(=S)Nc1ccccn1)c1ccccc1	HEK293 tox inconclusive, GLP1R inv ag 10µM
Cc1ccc(NC(=O)C(Cc2ccccc2)n2cccc2)cc1 (stereo not given)	GLP1R inv ag inconclusive
N#CC(=C1NC(=O)c2ccccc21)c1nc2ccccc2n1CCO	GLP1R inv ag 10µM
COc1cc2cc(CNc3ccccc3)c(=O)n(CC(=O)Nc3cc(C)cc(C)c3)c2cc1OC	none
Cc1ccc(C(C(=O)NCC2CCCO2)N(Cc2ccccc2)C(=O)c2ccc(-c3ccccc3)[nH]2)o1 (stereo not given)	GLP1R inv ag inconclusive
CC(C)c1ccc(Nc2nc(N3CCOCC3)nc(N3CCOCC3)n2)cc1	GLP1R inv ag inconclusive
COc1ccc(OC)c(S(=O)(=O)N2CCC(c3ccncc3)CC2)c1	none (no result: GLP1R ag)
CN(C)S(=O)(=O)c1cccc(NC(=O)c2ccc(COc3ccccc3)cc2)c1	GLP1R inv ag 10µM
CCOc1ccccc1N=NC1C(=O)N(C(N)=S)N=C1C (stereo not given)	HEK293 tox inconclusive, GLP1R inv ag 0.89µM
CC1CCCC(NC(=O)c2cccc(S(=O)(=O)N3CCN(c4ccccc4)CC3)c2)C1C (stereo not given)	none
COc1ccnc(CSC(N)=Nc2cccc(C(F)(F)F)c2)c1	GLP1R inv ag 11µM
CCCCCN1C(C(=O)c2ccccc2)=C(OC(=O)CC)c2ccccc2S1(=O)=O	GLP1R inv ag 12.6µM (no result: GLP1R ag)
O=C(NNc1cc(Cl)ccc1Cl)C1CCC1	GLP1R inv ag 3.16µM
O=[N+]([O-])c1ccc(/C=C/c2ccc3cccc(O)c3n2)cc1	none
CCN1CCN(c2ccc(S(=O)(=O)N3CCOCC3)cc2NC(=O)C(C)Oc2cccc(Cl)c2)CC1 (stereo not given)	GLP1R inv ag inconclusive
CCCCCC(=O)N1C[C@H](O)[C@@H](n2cc(-c3ccc(F)cc3)nn2)C[C@@H]1c1ccccc1	none
CCCn1c(CCC(=O)Nc2cc(Cl)c(OC)cc2OC)nc2cccnc21	none (no result: GLP1R ag)
C[C@@H]1CN([C@H](C)CO)C(=O)Cc2cc(NS(=O)(=O)c3ccc(F)cc3)ccc2O[C@H]1CN(C)Cc1ccc(C(=O)O)cc1	none
OCCNc1nc(Nc2ccc(Br)cc2)nc2ccccc12	GLP1R inv ag 2µM
COc1ccc(C(CCNCc2ccc(OC(C)C)cc2)c2ccccc2OC)cc1 (stereo not given)	HEK293 tox inconclusive, GLP1R inv ag inconclusive
